Results on 40 compounds are retold here after PubChem BioAssay (Tox21).

Records with an inconclusive call do not appear. A call without a number means that no potency is given here. Active and inactive are the calls of the source. Calls follow the shape of the dose curve; as a rule, active = well fitted cell-killing curve with a large enough effect in the repeat runs; inconclusive = weak or mixed curves, or effect the other way; inactive = no such curve, though single readings can be large or run the other way.
Potency is read from the fitted curve at half-maximal effect.

This assay is described as follows: qHTS assay for identifying genotoxic compounds that show differential cytotoxicity against isogenic chicken DT40 cell lines with known DNA damage response pathways - wild type cell line (AID 743012). Also: nearly all actives have a fitted effect of over 60% in size. The conditions noted are these: DT40 wild type chicken cells viability, CellTiter-Glo, 40 h; series mostly up to 68.4 µM. The text has this:
U.S. Tox21 Program National Center for Advancing Translational Sciences [NCATS] NIH Chemical Genomics Center [NCGC] U.S. Environmental Protection Agency [EPA] National Institutes of Environmental Health Sciences [NIEHS] National Toxicology Program [NTP] U.S. Food and Drug Administration [FDA] Tox21 Assay Overview: DNA repair pathways play a critical role in cellular homeostasis by repairing DNA damage induced by endogenous processes and xenobiotics. Isogenic chicken DT40 cell lines deficient in different DNA repair pathways can be used to identify genotoxic compounds and aid in characterizing the nature of the DNA damage induced. Two DNA repair-deficient cell lines with disrupted genes, Rad54/Ku70 or Rev3, were used to screen the Tox21 10K compound library. Possible genotoxicity was based on the presence of a significant increase in cytotoxicity in one or more of the DNA repair-deficient cell lines compared to that observed in the parental DNA repair-proficient cell line. CellTiter Glo viability assay (Promega, Madison, WI) was used to measure cell viability in these cells after compound treatment. This assay includes the data from the wild type cell line.
Tox21 Assay Protocol Summary: 300 DT40 wild type cells in 5 uL/well were dispensed into white, solid-bottom 1536-well plates using a Multidrop Combi (ThermoFisher Scientific, Waltham, MA) dispenser. After the assay plates were incubated at 37 C/5% CO2 for approximately 0.5 hour, 23 nL of compounds dissolved in DMSO, positive controls or DMSO only was transferred into the assay plate by a pintool work station (Kalypsys, San Diego, CA). The assay plates were incubated at 37 C/5% CO2 for 40 hours. After 5 uL per well of CellTiter-Glo reagent was added into each well of the assay plates, the plates were incubated for 30 min at room temperature and the luminescence intensity of the plates was measured using a ViewLux (PerkinElmer, Shelton, CT) plate reader.
Background: In qHTS, concentration-response curves come from the screen itself.
On to `O=C(Nc1ccccc1)N(Cc1ccc(Cl)cc1)C1CCCC1`, for which the Potency was 3.86 µM (active). With `CC1CCC(=O)O1` (stereo not given) the entry was “inactive”. For the compound `CN1CCC(O)(c2ccc(F)cc2)C(C(=O)c2ccc(F)cc2)C1` (stereo not given), the Potency is 9.44 µM (active). With `CC1(C(=O)Nc2ccc(O)c(Cl)c2Cl)CCCCC1` the figure was 68.6 µM (active); with `CC(C)[N+](=O)[O-]`, “inactive”; with `CC1(C)C(=O)NC(=O)NC1=O`, “inactive”. Take `CC1CN1P(=O)(N1CC1C)N1CC1C` (stereo not given): the Potency entry was “inactive”. With `O=C(NCO)NCO` the entry was “inactive”; with `Cc1cc(C)nc(Nc2ccccc2)n1`, “inactive”. With `C=CCC1=C(C)[C@@H](OC(=O)[C@@H]2[C@@H](C=C(C)C)C2(C)C)CC1=O` the figure was 15.4 µM (active); with `OCCBr`, “inactive”. As to `CCN(CC)c1nc(C)cc(OP(=S)(OC)OC)n1`, the Potency is 48.6 µM (active).

`N#CC(CCc1ccc(Cl)cc1)(Cn1cncn1)c1ccccc1` (stereo not given): the Potency was 13.7 µM (active). Turning to `COC(=O)COc1ccc(Cl)cc1Cl`, the Potency entry was “inactive”. As to `N#CC(O)c1ccccc1` (stereo not given), the Potency result was “inactive”. With `C[C@]12CC[C@H]3[C@@H](CC=C4C[C@@H](O)CC[C@@]43C)[C@@H]1CC[C@@H]2O` the entry was “inactive”; with `Fc1ccc(C2(Cn3cncn3)OC2c2ccccc2Cl)cc1` (stereo not given), 15.4 µM (active).

Take `CS(=O)(=O)c1cc(C(F)(F)F)ccc1C(=O)c1cnoc1C1CC1`: the Potency result was “inactive”.

Take `C[N+](=O)[O-]`: the Potency entry is “inactive”. Take `O=C(N[C@H]1CN2CCC1CC2)c1cc2ccoc2cn1`: the Potency result is “inactive”. For the compound `CCOP(=S)(OCC)SCSc1ccc(Cl)cc1`, the Potency result was “inactive”. With `CC1=NNC(=O)N(/N=C/c2cccnc2)C1` the entry was “inactive”. As to `CCS(=O)(=O)CCSP(=O)(OC)OC`, the Potency was 61.1 µM (active). Take `Cc1ccccc1CO[C@@H]1C[C@@]2(C(C)C)CC[C@]1(C)O2`: the Potency is 43.3 µM (active). For `CCN(Cc1ccc(Cl)nc1)/C(=C/[N+](=O)[O-])NC`, the Potency result was “inactive”. As for `CCNc1nc(NC(C)C)nc(OC)n1`, the Potency result is “inactive”. For the compound `CNC(=O)Oc1cccc(C(C)C)c1`, the Potency entry is “inactive”. Regarding `Cc1ncsc1CCCl`, the Potency result was “inactive”.

In the case of `O=NN1CCCCC1`, the Potency entry was “inactive”. On to `NC(=O)c1cc([N+](=O)[O-])cc([N+](=O)[O-])c1`, for which the Potency entry was “inactive”. On to `CN1CCN(C(=O)O[C@H]2c3nccnc3C(=O)N2c2ccc(Cl)cn2)CC1`, for which the Potency entry is “inactive”. With `Cc1ncc(CNC(=O)N(CCCl)N=O)c(N)n1` the entry was “inactive”; with `COP(N)(=S)Oc1ccccc1C(=O)OC(C)C` (stereo not given), “inactive”.

On to `NC1=NC(=O)C(c2ccccc2)O1` (stereo not given), for which the Potency entry was “inactive”. For `CC(CC(C#N)(c1ccccc1)c1ccccc1)N(C)C` (stereo not given), the Potency was 30.5 µM (active).

Turning to `CC(C)CC#N`, the Potency entry is “inactive”.

As for `N#CCCC#N`, the Potency entry is “inactive”. Take `CC(=O)CCc1ccc2c(c1)OCO2`: the Potency entry was “inactive”. On to `CC1=C(C(=O)Nc2ccccc2)S(=O)(=O)CCO1`, for which the Potency is 15.3 µM (active). Consider `COC(C)(C)C`, for which the Potency result is “inactive”.
